Screening results from PubChem BioAssay.
AMA1-RON2 inh: inhibitors of Plasmodium falciparum AMA1-RON2 interaction | AlphaScreen AMA1-biotinylated RON2 peptide binding | AID 720542 | 360,000 tested, 0.2% active | Potency, µM (highest dose often 58.2 µM), most hits filed as inhibitors; further: nearly all actives have a fitted effect of over 45% in size
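AMA1 (3D7) with his tag at 25 nM final met compounds first, then biotinylated RON2 peptide at 25 nM; detection used donor plus acceptor beads, 10 µg/mL apiece, read by AlphaScreen after 30 min at room temperature.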
SARS PLpro yeast: SARS-CoV PLP inhibition in yeast. 330,000 tested, 0.19% active. S. cerevisiae expressing SARS-CoV PLpro, growth rescue. Potency, µM (top dose mostly 32.9 µM), most hits filed as activators. AID 485353; calls by dose curve; further: nearly all actives have a fitted effect of over 55% in size
Pf growth 96h: P. falciparum growth inhibition at 96 hour, primary screen for plastid delayed-death inhibitors | AID 504834 | P. falciparum luciferase reporter growth, 96 h | 320,000 tested, 6.9% active | Potency, µM (highest dose often 28.7 µM), usual class: inhibitors
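Delayed-death screen, second-generation endpoint: infected erythrocytes, 2% hematocrit, 0.05% parasitemia final; 96 hours at 37 C, 5% CO2; luciferase detection reagent; luminescence decrease equals reduced growth.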
HCV inhibitor: blocks hepatitis C virus | Huh7.5.1 HCVcc-Cre infection, luciferase reporter, 44 h | Potency, µM (highest dose often 41.8 µM), usual class: inhibitors | 340,000 tested, 3.4% active | AID 651820
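A cell-based infection assay in which seeded cells (1,000 per well) receive test compound after 4 h, are inoculated with HCVcc-Cre at approximately 0.5 moi, and are incubated 44 h before luminescence detection.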
NS1 function inh: inhibitors of influenza NS1 protein function. Potency, µM (titrated, usually from 46.1 µM). 270,000 tested, 0.4% active; calls by dose curve; further: actives are rising curves; nearly all actives have a fitted effect of over 50% in size
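OD600 was taken as the measure of yeast growth restored by compound in an NS1-expressing S. cerevisiae strain. Cells had been washed out of glucose medium and diluted 1:100 into galactose -URA medium, pH 6.0.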
Pf growth 48h: inhibits P. falciparum growth in the first generation, 48 h. Potency, µM (highest dose often 28.7 µM), most hits filed as inhibitors. 310,000 tested, 5.9% active. P. falciparum luciferase growth in erythrocytes, 48 h
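Erythrocytes infected with P. falciparum carrying an integrated firefly luciferase reporter (2% hematocrit, 0.1% parasitemia final) were exposed to compounds in RPMI 1640 with 0.5% Albumax at 37 C, 5% CO2. Growth inhibition was scored as reduced luminescence.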
Large screens that a line does not name were inactive. Sampled rows, rich in hits. Any-hit rate of the full collection: about 12%. Unless noted, the call rests on the fitted dose curve; in most records, active means well fitted curve in the direction sought with a large enough effect; inconclusive means small, poorly fitted or top-dose-only effect, or another doubt; inactive means no such curve, though single readings can be large; an effect the other way counts as inactive or inconclusive.

Cn1cc(C2CC(c3ccccc3)=NN2C(=O)c2ccccc2)c2ccccc21 (stereo unspecified)	Pf growth 96h 8.3µM, HCV inhibitor inconclusive, Pf growth 48h 8.3µM
COCC(=O)Nc1ccc(S(=O)(=O)N2CCCC2)cc1	none
c1ccc(-c2nc3nonc3nc2-c2ccccc2)cc1	AMA1-RON2 inh inconclusive, HCV inhibitor inconclusive, Pf growth 48h 12µM
Cc1c(C(C)(C)C)c(C=S)n2ccccc12	Pf growth 96h 10µM (no result: Pf growth 48h)
COC(=O)c1cc(Br)c(=O)n(Cc2ccc3c(c2)OCO3)c1	Pf growth 96h 9.28µM, Pf growth 48h inconclusive
C[C@H](CO)N1C[C@H](C)[C@@H](CN(C)Cc2ccc(C(=O)Nc3ccccc3N)cc2)Oc2c(NC(=O)C3CCCCC3)cccc2C1=O	HCV inhibitor inconclusive (no result: Pf growth 96h, NS1 function inh, Pf growth 48h)
Nc1ccc(Br)c2c1C(=O)c1ccccc1C2=O	AMA1-RON2 inh inconclusive, HCV inhibitor 10µM, Pf growth 48h inconclusive
O=C1NC(=O)N(c2ccc3c(c2)OCO3)C(=O)/C1=C/c1ccc(N2CCCC2)o1	Pf growth 48h inconclusive
Cc1c(Cl)c([N+](=O)[O-])nn1Cc1ccc(C(=O)N/N=C\c2cccc(Br)c2)o1	Pf growth 96h inconclusive, HCV inhibitor inconclusive, Pf growth 48h 9.3µM
CC1CCN(C(=O)CCC(=O)Nc2nnc(C(F)(F)F)s2)CC1	none
CN(C)S(=O)(=O)c1ccc(C(=O)Nc2ccc(F)cc2F)cc1	none
COc1ccc(N2CCC(CNC(=S)Nc3ccc(C)cc3C)C2)cc1 (stereo unspecified)	AMA1-RON2 inh inconclusive, Pf growth 96h inconclusive, HCV inhibitor inconclusive, Pf growth 48h 8.28µM
CCOC(=O)C1=C(CCl)NC(=O)NC1c1ccc2c(c1)OCO2 (stereo unspecified)	HCV inhibitor inconclusive, Pf growth 48h inconclusive
CC(C(=O)NCCCc1ccccc1)c1ccc([N+](=O)[O-])cc1 (stereo unspecified)	Pf growth 48h inconclusive (no result: NS1 function inh)
CC(C)NC(=O)C1CCN(C(=O)c2cc3sccc3n2Cc2ccc(F)cc2)CC1	HCV inhibitor inconclusive (no result: Pf growth 96h, Pf growth 48h)
O=C(CN1C(=O)C2CC=CCC2C1=O)Nc1nc2ccccc2[nH]1 (stereo unspecified)	Pf growth 96h 18.5µM
CC(NC(=O)CN1C(=O)NC(Cc2ccccc2)(Cc2ccccc2)C1=O)C12CC3CC(CC(C3)C1)C2 (stereo unspecified)	Pf growth 96h 12µM (no result: Pf growth 48h)
Fc1c(F)c(F)c(SCn2cc(Br)cn2)c(F)c1F	none (no result: NS1 function inh)
Cc1cccc(C(C(=O)NC2CCCC2)N(C(=O)c2csnn2)C2CCCC2)c1 (stereo unspecified)	Pf growth 96h inconclusive, Pf growth 48h inconclusive
O=C(NCc1ccccn1)c1ccc(Br)s1	Pf growth 48h 3.7µM (no result: Pf growth 96h)
CC1=NN(C(=O)c2ccccc2)C(O)(c2ccc(Br)cc2)C1 (stereo unspecified)	Pf growth 96h 3.7µM, HCV inhibitor inconclusive, Pf growth 48h inconclusive
COc1ccccc1CN1CCN(C(CC(C)C)c2nnnn2Cc2cccs2)CC1 (stereo unspecified)	HCV inhibitor inconclusive, Pf growth 48h 13µM
COc1ccc(NC(=O)C2CCN(c3nc(-c4ccc(OC)cc4)no3)CC2)cc1	HCV inhibitor inconclusive
CSc1ccccc1NC(=O)CN1CCN(S(=O)(=O)c2ccccc2[N+](=O)[O-])CC1	Pf growth 96h 9.3µM, HCV inhibitor inconclusive, Pf growth 48h 9.3µM (no result: NS1 function inh)
CC(CC(=O)NC1CCCCC1)S(=O)(=O)c1ccc2c(c1)NC(=O)CO2 (stereo unspecified)	Pf growth 96h 13.1µM
O=C(NCc1cccnc1)/C(=C/c1ccc(-c2ccc(Cl)cc2)o1)S(=O)(=O)c1ccccc1	Pf growth 96h 3.3µM, HCV inhibitor 7.9µM, Pf growth 48h 6.6µM
CN(C)CCCNc1cc(O)c2c(c1O)C(=O)c1ccccc1C2=O	none (no result: AMA1-RON2 inh, SARS PLpro yeast, Pf growth 96h, HCV inhibitor, Pf growth 48h)
CCCNC(=O)C1CCN(c2cc(-c3ccccc3)nc3ncnn23)CC1	Pf growth 48h inconclusive
CCC1CCCCN1S(=O)(=O)c1ccc2[nH]c(=O)ccc2c1 (stereo unspecified)	Pf growth 96h 3.29µM
O=[N+]([O-])c1ccc(Cn2cc(-c3cccc(C(F)(F)F)c3)nn2)cc1	none
Clc1ccc2c(N/N=C/c3cccc(Br)c3)ccnc2c1	Pf growth 96h 0.33µM, HCV inhibitor inconclusive, Pf growth 48h 0.59µM
Cc1cc(C(=O)N2CCCC(C(=O)c3ccc(Oc4ccccc4)cc3)C2)n[nH]1 (stereo unspecified)	Pf growth 96h inconclusive, HCV inhibitor inconclusive, Pf growth 48h 10µM
O=C(c1cc(-n2cnnc2)ccc1Cl)N1CCN(c2nc(-c3ccccc3)cs2)CC1	HCV inhibitor 10µM
O=C(CCl)N=c1sccn1Cc1ccccc1Cl	Pf growth 96h 0.738µM, HCV inhibitor 0.562µM, Pf growth 48h 0.262µM
Cc1ccc2oc3c(c(=O)c2c1)C(c1cccc(Br)c1)N(Cc1ccco1)C3=O (stereo unspecified)	Pf growth 96h 13.1µM (no result: HCV inhibitor)
CCOc1cc(NC(=O)c2ccco2)c(OCC)cc1NC(=O)c1cc(OC)c(OC)c(OC)c1	HCV inhibitor inconclusive, Pf growth 48h inconclusive
CCOC(=O)C1CCCN(C(=O)c2ccc(OC)cc2)CC1 (stereo unspecified)	none (no result: SARS PLpro yeast, Pf growth 96h, HCV inhibitor, NS1 function inh, Pf growth 48h)
CCCCC(=O)NC(c1ccccc1OC)c1ccc2cccnc2c1O (stereo unspecified)	SARS PLpro yeast inconclusive, Pf growth 96h 2.1µM, HCV inhibitor 2.2µM, Pf growth 48h 1.9µM
Nc1ccc(C(=O)C(=O)c2ccccc2)cc1	none (no result: SARS PLpro yeast, Pf growth 96h, NS1 function inh, Pf growth 48h)
COC(=O)c1sc(NC(=O)C2c3ccccc3Oc3ccccc32)c(C(=O)OC)c1C	Pf growth 96h 10µM, HCV inhibitor inconclusive, Pf growth 48h 1.7µM
COC(=O)COc1coc(CN2CCN(c3cccc(Cl)c3)CC2)cc1=O	Pf growth 96h inconclusive
CCC(=O)NC(=S)Nc1ccc(NC(=O)c2ccco2)cc1	Pf growth 96h inconclusive, Pf growth 48h inconclusive
Cc1ccc(C(=O)N2CCN(c3ccc([N+](=O)[O-])c(NCc4cccnc4)c3)CC2)cc1	Pf growth 96h 3.7µM, HCV inhibitor 12.6µM, Pf growth 48h 8.28µM
CC1CC(=O)Nc2ccccc2N1C(=O)CSc1nnnn1C(C)C (stereo unspecified)	none (no result: NS1 function inh)
COC(=O)c1c(NC(=O)COC(=O)c2ccc(O)cc2)sc2c1CCCCC2	Pf growth 96h inconclusive, HCV inhibitor 3.2µM, Pf growth 48h inconclusive
O=C1CC[C@@H](CN(Cc2ccccc2)Cc2cn[nH]c2-c2cc3ccccc3o2)N1	Pf growth 96h 14.7µM, Pf growth 48h inconclusive
CCCOc1ccc(-c2nc(C#N)c(N3CCC(C(N)=O)CC3)o2)cc1	Pf growth 96h 10.4µM, HCV inhibitor inconclusive
COc1cc(C)ccc1OCC(=O)Nc1ccccc1N1CCOCC1	Pf growth 96h inconclusive, HCV inhibitor inconclusive, Pf growth 48h inconclusive (no result: NS1 function inh)
O=C(Cn1c(=O)oc2cc(S(=O)(=O)N3CCCC3)ccc21)Nc1cccc(C(F)(F)F)c1	Pf growth 96h 11.7µM, HCV inhibitor inconclusive
